Results: PubChem BioAssay AID1159580 (chemical genetic matrix, 2015)
“And” between values parts separate entries of the source, which are not always exact repeats. Equal entries are not always repeated. In all, about 5,500 compounds went through this assay and about 2,000 (36%) were called active. Inconclusive results (about 18%) are left out. No stated cut-off is given here; in the data, active means normalized growth mostly below about 0.91 (no sharp cut-off); inconclusive means no clear call, values can overlap the other calls; inactive means mostly above about 0.92. The list shows a part of the results.

Experiment: chemical genetic growth profiling, strain panel (AID 1159580);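 further: tested at 20 µM; growth read once vehicle control cultures reached saturation at 30 °C; 1 = growth at the plate median or of vehicle wells; lower values mean less growth of the strain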
Conditions: S. cerevisiae deletion strains, growth OD

Measured: normalized growth

O=C1C(O)=C(O)C(=O)C(O)=C1O
inactive: locus YAL013W, strain DEP1, hits give low values 0.983 | locus YAL021C, strain ccr4, hits give low values 1 | locus YAL026C, strain drs2, hits give low values 1.02 | locus YAL030W, strain snc1, hits give low values 1 | locus YBL061C, strain skt5, hits give low values 1.03 | locus YBR009C, strain hhf1, hits give low values 0.992 | locus YBR021W, strain FUR4, hits give low values 1.01 | locus YBR023C, strain chs3, hits give low values 1.02 | locus YBR171W, strain sec66, hits give low values 1.02 | locus YBR229C, strain ROT2, hits give low values 0.964 | locus YBR231C, strain swc5, hits give low values 1.02 | locus YBR279W, strain paf1, hits give low values 1.01 | locus YCL011C, strain gbp2, hits give low values 0.991 | locus YCL016C, strain dcc1, hits give low values 1.02 | locus YCL029C, strain bik1, hits give low values 0.991 | locus YCL061C, strain MRC1, hits give low values 1.01 | locus YCL069W, strain vba3, hits give low values 1.03 | locus YCR088W, strain abp1, hits give low values 1.01 | locus YDL005C, strain med2, hits give low values 1.01 | locus YDL035C, strain GPR1, hits give low values 1 | locus YDL040C, strain nat1, hits give low values 0.997 | locus YDL074C, strain BRE1, hits give low values 0.968 | locus YDL101C, strain DUN1, hits give low values 0.965 | locus YDL134C, strain PPH21, hits give low values 0.983 | locus YDL185W, strain tfp1, hits give low values 0.959 | locus YDL192W, strain arf1, hits give low values 0.99 | locus YDR001C, strain nth1, hits give low values 1 | locus YDR069C, strain doa4, hits give low values 1.01 | locus YDR101C, strain arx1, hits give low values 1.01 | locus YDR137W, strain rgp1, hits give low values 0.984 | locus YDR150W, strain NUM1, hits give low values 0.968 | locus YDR159W, strain sac3, hits give low values 0.977 | locus YDR162C, strain NBP2, hits give low values 0.939 | locus YDR195W, strain ref2 0.999 | locus YDR297W, strain sur2, hits give low values 1.02 | locus YDR318W, strain mcm21, hits give low values 1.03 | locus YDR334W, strain swr1, hits give low values 1.01 | locus YDR335W, strain msn5, hits give low values 1.01 | locus YDR388W, hits give low values 0.991 | locus YDR392W, strain spt3, hits give low values 1.04 | locus YDR502C, strain sam2, hits give low values 0.996 | locus YEL003W, strain gim4, hits give low values 1.02 | locus YEL037C, strain rad23, hits give low values 0.998 | locus YEL061C, strain CIN8 (second series), hits give low values 1.01 | locus YEL061C, strain CIN8, hits give low values 0.987 | locus YER015W, strain faa2, hits give low values 1.01 | locus YER016W, strain bim1, hits give low values 1.01 | locus YER110C, hits give low values 0.986 | locus YER111C, strain swi4, hits give low values 0.991 | locus YER155C, strain BEM2 (second series), hits give low values 1.01 | locus YER155C, strain BEM2, hits give low values 1 | locus YER167W, strain BCK2, hits give low values 1.01 | locus YFR010W, strain ubp6, hits give low values 1 | locus YGL078C, strain dbp3, hits give low values 0.977 | locus YGL086W, strain mad1, hits give low values 1.02 | locus YGL167C, strain pmr1, hits give low values 1 | locus YGL173C, strain kem1, hits give low values 1.01 | locus YGL227W, strain vid30, hits give low values 1.01 | locus YGL240W, strain doc1, hits give low values 1.02 | locus YGL248W, strain PDE1, hits give low values 0.974 | locus YGL253W, strain hxk2, hits give low values 1 | locus YGR078C, strain PAC10, hits give low values 0.971 | locus YGR135W, strain pre9, hits give low values 0.968 | locus YGR229C, strain SMI1, hits give low values 0.969 | locus YGR252W, strain gcn5, hits give low values 1.04 | locus YHR013C, strain ard1, hits give low values 1.03 | locus YHR027C, strain rpn1, hits give low values 1.02 | locus YHR030C, strain SLT2, hits give low values 1 and 0.988 | locus YHR079C, strain IRE1 (second series), hits give low values 1 | locus YHR079C, strain IRE1, hits give low values 0.973 | locus YHR094C, strain hxt1, hits give low values 0.984 | locus YHR129C, strain ARP1, hits give low values 0.994 | locus YHR142W, strain chs7, hits give low values 1.02 | locus YHR200W, strain rpn10, hits give low values 1 | locus YIL066C, strain RNR3, hits give low values 0.977 | locus YIL073C, strain SPO22, hits give low values 1.07 | locus YIL125W, strain kgd1, hits give low values 0.967 | locus YIR030C, strain dcg1, hits give low values 0.993 | locus YJL092W, strain hpr5, hits give low values 1.01 | locus YJL095W, strain BCK1 (second series), hits give low values 1.02 | locus YJL095W, strain BCK1, hits give low values 0.991 and 0.993 | locus YJL115W, strain asf1, hits give low values 1 | locus YJL129C, strain trk1, hits give low values 1.03 | locus YJL134W, strain LCB3, hits give low values 0.995 | locus YJL154C, strain vps35, hits give low values 1.02 | locus YJL164C, strain tpk1, hits give low values 1 | locus YJL166W, strain qcr8, hits give low values 1.01 | locus YJL168C, strain set2, hits give low values 0.996 | locus YJL187C, strain SWE1 (second series), hits give low values 0.961 | locus YJL187C, strain SWE1, hits give low values 1.01 | locus YJR043C, strain POL32, hits give low values 1.03 | locus YJR066W, strain TOR1, hits give low values 0.941
